Experimental findings from PubChem BioAssay (NCATS) are described below.

Values joined by “and” are separate entries in the source; they are usually repeats but may differ in a detail not shown here. Equal entries are not always repeated. Results filed as inconclusive are left out. A number with no mark means an inactive call. Active and inactive are the calls of the source. The call rests on the fitted dose curve; in most records, active means well fitted cell-killing curve with a large enough effect; inconclusive means small, poorly fitted or top-dose-only effect, or effect the other way; inactive means no such curve, though single readings can be large or run the other way.
Potency means the concentration at half of the fitted maximal effect.

A short description of the assay: Viability qHTS for spleen associated tyrosine kinase inhibitor (SYKi) drug resistant MV4-11 cells (AID 1963824). Further: nearly all actives have a fitted effect of over 35% in size. As to conditions: SYKi-resistant MV4-11 viability, CellTiter-Glo, 72 h; series mostly up to 45 µM; viability, % of control: at the top concentration. From the text:
Department of Medicine, Hematology/Oncology
University Hospital Frankfurt, Germany.
Trials have shown promising clinical activity of the selective SYK inhibitor entospletinib in patients with high expressing HOXA9/MEIS1 acute leukemias. As the development of resistance mechanisms is a common problem in the use of targeted drugs, we performed a chemical library screen to identify drug sensitivities in SYK inhibitor resistant AML cells. […] Glucocorticoids are potent immunosuppressants which work in part by inhibiting the transcription of cytokine genes.
Described herein is a viability screen to look for activity in the SYK inhibitor drug resistant cell line against four NCATS compound libraries (MIPE 5.0, NPC, NPACT, and Kinase) totaling 11372 compounds. Active hits were reacquired for confirmation and further secondary assay testing.
SEQUENCE No. (e.g., 1, 2, 3, etc.); […] (e.g., Cells, Incubation, Reagent, etc.); VALUE; DESCRIPTION.
1; Media; 2uL; white, solid-bottom Corning assay plate.
2; Compounds; 23nL; Echo acoustic dispenser.
3; Cell; 5uL; 500 cells per well.
4: Incubation; 72hr; 37 C, 5% CO2, 95% humidity.
5; Reagent; 3uL; CellTiter-Glo reagent (Promega).
6; Incubation; 10min; room temperature.
7; Detection; Luminescence; ViewLux plate reader (PerkinElmer).
NOTES (numbers refer to Sequence numbers above
1. Quantitative high-throughput screening (qHTS) of small molecule compounds was conducted on drug resistant SYKi MV4-11 cell line.
2. Twenty-three nanoliter of small molecule compounds were added to each assay plates using the Echo acoustic dispenser (Beckman Coulter).
3. Cells were seeded into the assay plates at a final density of 500 cells in 5uL of media per well using the Multidrop Combi dispenser.
4. Plates were covered with stainless steel gasketed lids and incubated for 72 hours at standard cell culture conditions.
5. Viability was assessed by adding 3uL of CellTiter-Glo detection reagent (Promega).
6. Plates were covered with gasket lids and incubated for 10 minutes at room temperature.
7. Luminescence was measured on a ViewLux plate reader (PerkinElmer).
On to `CN1CCC[C@@H]1CCO[C@](C)(c1ccccc1)c1ccc(Cl)cc1`, for which the Potency was 18.8 µM (active).
The same measure, in the same setting: as for `Nc1[nH]nc2nnc(-c3c(-c4ccccc4)nn4ccccc34)cc12`, the figure is 16.4 µM (active).
Take `COc1ccc(/C=C/C(=O)O[C@H]2[C@@H]3C=CO[C@@H](O[C@@H]4O[C@H](CO)[C@@H](O)[C@H](O)[C@H]4O)[C@@H]3[C@@]3(CO)O[C@@H]23)cc1O`: the “viability, % of control” value is 90.3% [at 17.3 µM].
Turning to `C=C1CC2OC(=O)C(=C)C2C(O)/C=C(\C)CCC1O` (stereo not given), the Potency was 13 µM (active).
Turning to `CC/C=C\[C@H](O)[C@H](O)C1=C(C)C(=O)[C@]2(O1)C(=O)N[C@@](O)(C(=O)c1ccccc1)[C@@H]2O`, the “viability, % of control” value was 83.6% [at 17.3 µM].
As for `OCCN1CCN(CC/C=C2/c3ccccc3Sc3ccc(C(F)(F)F)cc32)CC1`, the Potency is 21.1 µM (active).
Consider `C=CC(=O)N1CCCN(c2cc(NCCC(=O)O)nc(-c3ccccn3)n2)CC1`, for which the “viability, % of control” value was 101%.
As to `COc1cc(OCc2cccc(-c3ccccc3)c2C)cc(OC)c1CN1CCCC[C@H]1C(=O)O`, the Potency was 8.33 µM (active).
`Cc1cn([C@H]2C=C[C@@H](CO)O2)c(=O)[nH]c1=O`: the “viability, % of control” value is 73%.
Take `CN[C@@H](C)C(=O)N[C@@H]1C(=O)N(Cc2c(C)ccc3ccccc23)c2ccc(C#N)cc2N(C(C)=O)[C@H]1C`: the Potency is 13.2 µM (active).
Take `C[C@H]1O[C@H](O[C@H]2[C@H](O)[C@@H](O)[C@@H](O[C@H]3[C@H](O)[C@@H](O)[C@H](O)O[C@@H]3CO)O[C@@H]2CO)[C@H](O)[C@@H](O)[C@@H]1N[C@H]1C=C(CO)[C@@H](O)[C@H](O)[C@H]1O`: the “viability, % of control” value is 102%.
As for `COc1cc2c(cc1O)C1(OC)Cc3ccc4c(c3C1N(C)CC2)OCO4` (stereo not given), the Potency was 5.08 µM (active).
Take `CC(C)=CCC[C@@](C)(O)[C@H]1CC[C@]2(C)[C@@H]1[C@H](O)CC1[C@@]3(C)CC[C@H](O[C@@H]4O[C@H](CO)[C@@H](O)[C@H](O)[C@H]4O[C@@H]4O[C@H](CO)[C@@H](O)[C@H](O)[C@H]4O)C(C)(C)[C@@H]3CC[C@]12C` (stereo not given in full): the “viability, % of control” value is 87.5% [at 17.3 µM].
Turning to `CC/C=C\CC1C(=O)C=CC1(CCCCC1CCC(=O)O1)OC(C)=O` (stereo not given), the Potency is 7.18 µM (active).
Take `NC(=O)c1ccc([N+](=O)[O-])cc1Cl`: the “viability, % of control” value was 76.5%.
On the same count and under the same terms, the figure for `COC(=O)[C@]1(C)CCC[C@@]2(C)[C@@H]3CC[C@@H]4C[C@@]3(CC[C@@H]21)C[C@H]4C(=O)O` is 104%.
As for `Fc1ccc2c(CCNCc3cccc(OCC(F)(F)C(F)F)c3)c[nH]c2c1`, the Potency was 16.4 µM (active).
Same read-out and setting: as for `COc1cccc2c1C(=O)c1c(O)c3c(c(O)c1C2=O)C[C@@](O)(C(=O)CO)C[C@@H]3O[C@H]1C[C@H](N)[C@H](OC2CCCCO2)[C@H](C)O1` (stereo not given in full), the figure is 118 nM (active) and 59 nM (active); as for `N#Cc1ccc(-c2cnc3[nH]cc(NC(=O)c4cccnc4)c3c2)cc1`, 0.92 µM (active).
On the same count and under the same terms, as for `CCOc1cc(C(C)(C)C)ccc1C1=NC(C)(c2ccc(Cl)cc2)C(C)(c2ccc(Cl)cc2)N1C(=O)N1CCN(CCCS(C)(=O)=O)CC1` (stereo not given), the figure is 9.2 µM (active); as for `COc1c/c(=C2\C=c3ccccc3=N2)[nH]/c1=C\c1[nH]c(C)cc1C`, 5.8 µM (active).
Take `CC(C)C1CCC(CO)=CC1/C=C(\CO)C(=O)OCC1(O)CCC(C(C)C)C2C=C(C(=O)O)COC(=O)C21` (stereo not given): the “viability, % of control” value was 79.7% [at 17.3 µM].
For the compound `C[N+]1(C)[C@@H]2CC(OC(=O)[C@H](CO)c3ccccc3)C[C@H]1[C@@H]1O[C@@H]12` (stereo not given in full), the Potency entry is “inactive”.
The same measure, in the same setting: the figure for `CC1=CCC2C(C)(CO)CCCC2(CO)C1CO` (stereo not given) is 16.4 µM (active); for `CCCS(=O)(=O)Nc1ccc(F)c(C(=O)c2c[nH]c3ncc(Cl)cc23)c1F` it is 11.8 µM (active); for `C[N+](C)([O-])CCNc1ccc(NCC[N+](C)(C)[O-])c2c1C(=O)c1c(O)ccc(O)c1C2=O` it is 0.934 µM (active).
For the compound `CC(=O)OC(C)OC(=O)C(C)c1ccc(-c2ccccc2)c(F)c1` (stereo not given), the “viability, % of control” value was 95.4%.
As to `CC1(C)CCCC2(C)C(CO)C3CCC2C31` (stereo not given), the “viability, % of control” value is 77.7%.
With `NC1(C(=O)N[C@@H](CCO)c2ccc(Cl)cc2)CCN(c2ncnc3[nH]ccc23)CC1`, the Potency was 0.651 µM (active).
With `Clc1cccc(Cl)c1NC1=NCCN1`, the “viability, % of control” value was 93.4%.
The same measure, in the same setting: as for `CC(C)=CCCC1(C)Oc2cc3c(c4c2C2C(O4)C(C)(O)CCC21)CN(C(CCC(=O)O)C(=O)O)C3=O` (stereo not given), the figure is 73.8% [at 17.3 µM]; as for `NS(=O)(=O)c1ccc(N2CCCCS2(=O)=O)cc1`, 85.4%; as for `CCCCOc1cc(C(=O)OCCN(CC)CC)ccc1N`, 78.3%.
On the same count and under the same terms, as for `CC(C)(O)c1ccc2c(c1)C(O)CC1C(C)(C(=O)O)CCCC21C` (stereo not given), the figure is 95.9%.
The same measure, in the same setting: as for `NC(=O)[C@H](Cc1ccccc1)NC(=O)[C@H](CCCN=C(N)N)NC(=O)C12CC3CC(CC(C3)C1)C2`, the figure is 78% [at 9.25 µM].
Turning to `CCCCOc1ccc(-c2cncc(C(=O)NCc3cccnc3N3CCOCC3)c2)cc1Cl`, the Potency was 13 µM (active).
As for `C[C@H](O)C(=O)Nc1c(I)c(C(=O)NC(CO)CO)c(I)c(C(=O)NC(CO)CO)c1I`, the “viability, % of control” value is 90.8%.
The same measure, in the same setting: the figure for `C[N+]1(C)[C@@H]2CC[C@H]1CC(OC(=O)C(O)c1ccccc1)C2` (stereo not given in full) is 101%.
The same measure, in the same setting: as for `CCN(CC)C(C)CN1c2ccccc2Sc2ccccc21` (stereo not given), the figure is 74.8%.
Still for that read-out and setting: as for `O=C(O)Cc1csc(-c2ccc(Cl)cc2)n1`, the figure is 86.1%.
